KDM5B inh = blocks human KDM5B histone demethylase activity; Q9UGL1; KDM5B demethylase, FDH-coupled NADH fluorescence (FDH is formaldehyde dehydrogenase); Potency, µM (series often up to 57.7 µM), actives largely listed as inhibitors; 220,000 compounds, 2.6% hits; active = well fitted inhibition curve with a large enough effect; also: nearly all actives have a fitted effect of over 70% in size
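Compound dilutions met 200 nM (final) KDM5BΔAP for 10 min at room temperature before substrate addition. The substrate mix held 12.5 µM H3K4me3 with cofactors 25 µM α-ketoglutarate and 50 µM Fe²⁺. NADH signal gain over 30 min defined activity.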
Large screens that a line does not name were inactive. The sample as a whole holds a higher share of hits than the screen did.

Cc1nc2n(c(=O)c1Cc1ccccc1)CN(Cc1ccccn1)CN2c1ccc(F)cc1	none
COc1cncc(Nc2ncc(-c3cccc(F)c3)c3c2OCC3)c1	KDM5B inh 31.6µM
COc1cccc(CCC(=O)N2CCCC(c3[nH]ccc3C(N)=O)C2)c1 (configuration not stated)	none
COc1ccc(OC)c(-c2nc(CN3CCCC(C(C)(C)O)C3)c(C)o2)c1 (configuration not stated)	KDM5B inh 20µM
Cc1cnc(C(=O)NC(c2ccccc2)c2ccccc2)cn1	none
CCc1cccc(NC(=O)Cn2ccn3nc(-c4ccc(OC)c(OC)c4)cc3c2=O)c1	none
Cc1cn2nc(C(=O)NCCc3ccc(S(N)(=O)=O)cc3)cc2c(N2CCCC2)n1	none
CCCNC(=O)N1CC(Oc2cccc(-c3nc(-c4ccccc4)no3)c2)C1	none
NC(=O)C1CCN(Cc2cc(=O)oc3cc(-c4ccccc4)c(O)cc23)CC1	none
CNC(=O)[C@@H]1CN(S(=O)(=O)c2cccc(Cl)c2)C[C@H]1C1CCN(C)CC1	none
Cc1ccn(CC(=O)N[C@@H]2CN(c3ncccn3)C[C@H]2CO)n1	none
Cc1ccccc1-n1c(SCCOc2ccccc2Cl)nnc1-c1ccc(C(C)(C)C)cc1	none
NC(=O)Cc1c[nH]c2ncc(-c3ccc4c(c3)OCO4)cc12	KDM5B inh 35µM
Cc1ccn2c(C(=O)N[C@H](c3cnn(C)c3)C3CC(O)C3)nnc2n1 (some centres not stated)	none
O=C(CN1CCOCC1)NCc1ccc(F)cc1	none
Cc1ccc(C2=NC3(CCN(C(=O)c4ccc(F)c(F)c4)CC3)ON2)cc1	none
COc1cccc(Nc2ccc3nnc(-c4cc(OC)ccn4)n3n2)c1	KDM5B inh 28.2µM
O=C(CCCSc1nc2ccccc2s1)Nc1ccc(F)cc1F	none
O=C(CSc1nnc(Cc2cccs2)n1C1CC1)c1c[nH]c(C(=O)N2CCCC2)c1	none
CCc1c(C)sc(NC(=O)CCCCl)c1C#N	none
O=C(NCCc1ccc(Cl)cc1)c1cccc(Nc2ncc(-c3ccc(F)cc3)cn2)c1	none
O=C(Oc1ccc(Cl)cc1)c1ccc2ncsc2c1	none
CC(C)C(NC(=O)c1cccc(NC(N)=O)c1)c1ccc(Cl)cc1 (configuration not stated)	none
CCN1CCN(C(=O)c2ccc3[nH]c(C)c(C)c3c2)CC1	none
O=C(c1cc(Cl)ccc1F)N1CCN(Cc2nnnn2C2CC2)CC1	none
C[C@H](NC(=O)C(=O)Nc1ccc2cc[nH]c2c1)c1ccccc1	none
Cc1cc2oc(C(=O)Nc3nnc(CC(C)C)s3)cc(=O)c2cc1C	none
CC(=O)Nc1cccc(-c2csc(Nc3ccccc3)n2)c1	none
CCN(CC)CCNC(=O)Cc1n[nH]c(=O)c2ccccc12	none
COc1ccccc1CCC(=O)N1CCC(Oc2ncccc2C(=O)N(C)C)C1 (configuration not stated)	none
O=C1COc2ccc(OCc3cccnc3)nc2CN1CCOc1ccccc1	none
Cc1ccccc1Nc1nc(C(=O)N2CCCC2)cs1	none
Fc1ccc(OC2CN(Cc3ccsc3)C2)c(F)c1	none
CCOC(=O)C1=C(N)Oc2c(oc(CO)cc2=O)C1c1cc(Cl)ccc1Cl (configuration not stated)	none
C[S+](=O)([O-])N1CCC(Cn2ccc3c(N4CCOCC4)nc(-c4cccc5[nH]ncc45)cc32)CC1	KDM5B inh 12.6µM
CSc1cccc(NC(=O)c2cccc(Cl)c2Cl)c1	none
O=C(NCc1cccc(Cl)c1)c1noc(-c2ccc3c(c2)OCO3)n1	KDM5B inh 28µM
CCOc1cc(/C=C/C(=O)c2ccc(OCC(=O)O)c(OC)c2)cc(Cl)c1O	none
CN1CCN(C)c2cnc(-c3ccc(C(=O)N(C)C)cc3)cc2C1	KDM5B inh 35µM
Cc1ccccc1-c1cc(C(=O)NCCc2cnc[nH]2)c2c(c1)N(C)CCO2	KDM5B inh 35µM
CC(C)OC(C)C(=O)N1CCc2onc(-c3ccc(C(F)(F)F)cc3)c2C1 (configuration not stated)	none
Cc1ccc2nc(N3CCOCC3)nc(-c3ccccc3)c2c1	none
COc1cccc(CN2C[C@@H](CO)[C@H](NC(=O)c3ccccc3)C2)c1	none
Cc1c(-c2ccc(F)cc2)[nH]c2ccc(CNC(=O)CN3CCOC3=O)cc12	KDM5B inh 28µM
NC(=O)Cc1c[nH]c2ncc(-c3ccc(Cl)cc3)cc12	KDM5B inh 20µM
O=C(CCSc1nc(Cl)nc2nc[nH]c12)N1CCN(Cc2ccccc2)CC1	none
COc1ccccc1CC(=O)NCc1nnc2ccc(-c3ccc(C)c(C)c3)nn12	KDM5B inh 32µM
Cc1noc(C)c1CC(=O)N[C@@H]1CN(C2CCOCC2)C[C@H]1CN(C)C	none
CSc1ccc(-c2nc(CN3CCN(C(C)=O)CC3)c(C)o2)cc1	KDM5B inh 20µM
O=C(Cc1ccccc1Cl)NCc1nnc2ccc(-c3ccccc3)nn12	KDM5B inh 11µM
CCOc1ccccc1NC(=O)Nc1cccc(-c2ccc(N3CCOCC3)nn2)c1	none
O=C(CCNS(=O)(=O)c1ccccc1)N1CCCCCC1	none
Fc1ccc(-c2cccc(CN3CCOCC3)c2)c(Cl)c1	none
O=C1[C@@H]2C[C@@H](CN2C(=O)c2ccccn2)Oc2ccccc2N1Cc1ccc(OC(F)(F)F)cc1	none
CCOc1c(Cl)cc(Cl)cc1CNCc1ccncc1	none
O=C(CCC[C@H]1NC[C@@H]2C[C@H]1CN(Cc1ccccc1)C2)NC1CCN(Cc2ccccc2)CC1	none
